These results are taken from PubChem BioAssay AID720700 (The Scripps Research Institute Molecular Screening Center, 2013).

In all, about 370,000 compounds went through this assay and about 3,100 (0.84%) were called active. Shown is part of a subset that was picked to be rich in actives. A number with no mark means an inactive call. Rule as the data show it: active = inhibition above about 9.5%; inactive = the rest.

For this assay, the target named is 1-phosphatidylinositol 4,5-bisphosphate phosphodiesterase gamma-1 (Homo sapiens) (UniProt P19174). In words: PLC-gamma1 enzyme inhibitors, primary screen, biochemical, fluorescence, purified enzyme (AID 720700). Particulars: purified PLC-gamma1, fluorogenic substrate, at 12.2 µM, hits give high values.
Sequence of 1-phosphatidylinositol 4,5-bisphosphate phosphodiesterase gamma-1 (Homo sapiens) (P19174 whole entry, looked up): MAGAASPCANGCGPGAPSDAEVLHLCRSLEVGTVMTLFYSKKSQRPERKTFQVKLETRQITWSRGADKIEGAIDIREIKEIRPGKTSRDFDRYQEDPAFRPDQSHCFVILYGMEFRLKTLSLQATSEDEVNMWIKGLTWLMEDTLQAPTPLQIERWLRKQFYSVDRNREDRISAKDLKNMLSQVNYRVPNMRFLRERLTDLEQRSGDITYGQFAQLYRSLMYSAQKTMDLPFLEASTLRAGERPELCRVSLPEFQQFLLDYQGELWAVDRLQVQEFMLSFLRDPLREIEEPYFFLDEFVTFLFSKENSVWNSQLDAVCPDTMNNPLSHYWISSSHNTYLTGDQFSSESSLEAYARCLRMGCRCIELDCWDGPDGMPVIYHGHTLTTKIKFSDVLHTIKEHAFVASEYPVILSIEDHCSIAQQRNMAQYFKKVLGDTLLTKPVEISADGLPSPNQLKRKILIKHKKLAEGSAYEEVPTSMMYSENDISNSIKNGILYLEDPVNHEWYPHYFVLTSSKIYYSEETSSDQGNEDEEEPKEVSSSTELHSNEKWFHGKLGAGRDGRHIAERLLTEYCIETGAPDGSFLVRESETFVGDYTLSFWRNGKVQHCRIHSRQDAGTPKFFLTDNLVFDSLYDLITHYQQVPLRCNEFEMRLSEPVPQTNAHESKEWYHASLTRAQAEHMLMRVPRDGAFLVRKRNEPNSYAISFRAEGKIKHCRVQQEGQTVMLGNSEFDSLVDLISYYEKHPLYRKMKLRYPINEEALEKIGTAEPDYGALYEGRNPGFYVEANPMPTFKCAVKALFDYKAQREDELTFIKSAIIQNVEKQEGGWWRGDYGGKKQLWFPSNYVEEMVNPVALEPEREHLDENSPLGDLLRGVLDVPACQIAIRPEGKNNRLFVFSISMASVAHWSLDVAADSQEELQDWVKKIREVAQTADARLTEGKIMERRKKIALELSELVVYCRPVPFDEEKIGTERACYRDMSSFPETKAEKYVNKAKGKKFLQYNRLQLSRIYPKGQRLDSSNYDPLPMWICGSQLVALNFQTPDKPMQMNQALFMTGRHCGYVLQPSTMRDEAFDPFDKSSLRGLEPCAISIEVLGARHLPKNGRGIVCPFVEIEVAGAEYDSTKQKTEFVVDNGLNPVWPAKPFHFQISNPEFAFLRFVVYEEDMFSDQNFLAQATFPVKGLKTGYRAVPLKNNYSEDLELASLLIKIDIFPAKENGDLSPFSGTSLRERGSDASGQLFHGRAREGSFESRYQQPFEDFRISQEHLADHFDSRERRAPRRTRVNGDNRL
Turning to `C/C(=N\NC(=O)c1cccc(N2CCCC2=O)c1)c1ccc(N)cc1`, the inhibition is 1.08%. With `Cc1ccc(S(=O)(=O)Cn2nnnc2CN2CCN(Cc3ccc4c(c3)OCO4)CC2)cc1`, the inhibition is 10.9% (active). `CCC(CO)Nc1cccc2c1S(=O)(=O)N(Cc1cn(Cc3ccccc3C(F)(F)F)nn1)Cc1ccccc1O2` (configuration not stated): the inhibition was -5.47%. On to `CCCCn1c(SCC(=O)N2CCC(C(=O)OCC)CC2)nc2cc(S(N)(=O)=O)ccc21`, for which the inhibition is 0.98%. With `O=C(NCc1ccc(F)cc1F)[C@@H]1CCCN1C(=O)[C@@H]1CCCN1C(=O)c1cccc(Cl)c1`, the inhibition was 11% (active). On to `C[C@@H]1ON(C)[C@H]2C[C@H]3c4[nH]c5cccc(-c6ccc7c(c6)OCO7)c5c4CCN3C[C@@H]12`, for which the inhibition is -51.7%. Next, `O=C(CCNS(=O)(=O)c1ccc(Br)cc1)NCC1CCCO1` (configuration not stated): 12.3% (active); `CC(C)(C)OC(=O)NCCc1ccccc1/C=C/S(=O)(=O)NCc1ccc(F)cc1`: -0.15%. Regarding `Cc1ccc(-n2c(SCC(=O)Nc3ccc(S(=O)(=O)Nc4nccs4)cc3)nnc2-c2ccncc2)cc1`, the inhibition was -4.02%. On to `C[C@@H]1CN([C@H](C)CO)C(=O)CCCn2nncc2CO[C@@H]1CN(C)C(=O)OCc1ccccc1`, for which the inhibition was 5.09%. As for `O=C1NC[C@@H](c2ccccc2)OC(=O)[C@H](Cc2ccc(F)cc2)CC/C=C/C[C@H]1CC(=O)N(CCO)Cc1ccccc1`, the inhibition was -0.18%. Next, `S=c1[nH]nc(-c2cccnc2)n1/N=C/C(Cl)=C\c1ccccc1`: 12.7% (active). As for `COC(=O)C[C@@H]1CC[C@H]2[C@@H](COc3ccc(NS(=O)(=O)CC(F)(F)F)cc3C(=O)N2C)O1`, the figure is 0.55%; as for `O=C(CCCCCN1C(=O)C2C3C=CC(C3)C2C1=O)Nc1ccccn1` (configuration not stated), 1.47%; as for `CC(=O)O[C@@]1(C(C)=O)CCC2[C@H]3C=C(C)C4=CC(=O)CC[C@@]4(C)C3CC[C@]21C` (some centres not stated), -2.78%. Take `CCOC(=O)C(=O)N(Cc1ccccc1)c1ccccc1C(=O)Nc1cc(OC)ccc1OC`: the inhibition was 2.22%. As for `CCOC(=O)N1CCC(c2cc(=O)n(-c3ccccc3)[nH]2)CC1`, the inhibition was 9.95% (active).

For the molecule `Cc1cccc(NC(=O)c2ccc(COc3ccccc3[N+](=O)[O-])o2)n1`, the inhibition was -0.91%. On to `C=CCN(c1ccc(Cl)cc1)S(=O)(=O)c1cccc(C(=O)OCC(=O)N(C)C)c1`, for which the inhibition is 14% (active). Next, `Cc1ccc(C=O)c([B-](F)(F)F)c1`: 9.66% (active); `O=C(NCc1ccco1)C1CCCN(S(=O)(=O)c2ccc(Cl)s2)C1` (configuration not stated): 2.2%. With `C=CC1=C(C(=O)O)N2C(=O)[C@@H](NC(=O)/C(=N\OCC(=O)O)c3csc(N)n3)[C@H]2SC1`, the inhibition was 23.4% (active). Consider `COc1ccc(C#CCNCc2ccc(OC)cc2OC)cc1`, for which the inhibition is 2.01%. In the case of `O=C(CCl)NC1CCCCN(Cc2cccc(C(F)(F)F)c2)C1=O` (configuration not stated), the inhibition is -1.65%. As for `COc1ccc2c(c1)CN1CN(CCc3ccccc3)S(=O)(=O)CC21` (configuration not stated), the figure is -10.3%; as for `N#C[C@]1(S(=O)(=O)c2ccccc2)C[C@@H]2ON=C(c3cccc(Br)c3)[C@@H]2C1`, 9.78% (active); as for `COc1cccc(C(=O)CC(=O)C(=O)Nc2ccc([N+](=O)[O-])cc2C)c1`, -0.82%. `COc1cccc(/C=C2\CC3(OC(C)=O)CCCN2C3)c1` (configuration not stated): the inhibition was -1.03%. On to `CCCCCCCCNS(=O)(=O)/C=C/c1cc(C)ccc1CNC(=O)OC(C)(C)C`, for which the inhibition was -1.88%.

With `COc1ccc(NS(=O)(=O)c2ccc(C)c(C(=O)NCC(c3cccs3)N3CCOCC3)c2)cc1` (configuration not stated), the inhibition was -3.99%. Regarding `O=C(c1cccc(C(F)(F)F)c1)N1CC[C@H]2[C@H](CCCN2Cc2cc(F)cc(F)c2)C1`, the inhibition is -2.47%.

Take `CN(C)S(=O)(=O)c1cccc(C(=O)OCC(=O)N2CCCC2=O)c1`: the inhibition was 1.6%. Take `Cc1ccc(-n2c(SCC(=O)Nc3cccc4ccccc34)nnc2-c2ccccn2)cc1`: the inhibition is -0.11%.

As to `Cc1ccc(C(=O)C(=S)N2CCOCC2)cc1`, the inhibition was 0.9%.

Consider `CNC(=O)c1ccc(NC(=O)c2cccc(C(F)(F)F)c2)cc1`, for which the inhibition is 14.4% (active). For the molecule `O=C(CSc1nc2ccccc2n1Cc1ccccc1)NNC(=S)Nc1ccccc1`, the inhibition was 3.11%.

Regarding `CCOC(=O)Nc1ccc(S(=O)(=O)N(C)C(C)C)cc1`, the inhibition was 0.75%. Take `Cc1ccc(NC(=O)Nc2cc(C)nn2-c2ccccc2)cc1`: the inhibition was -1.85%. Next, `N[C@@H](Cc1ccccc1)C(=O)N1CCC[C@@H]1C(=O)N1CCC2CCN(S(=O)(=O)c3ccccc3)CC21` (some centres not stated): 1.45%. As to `CCCCCN1CCCCC(NC(=O)C(C)CCC)C1=O` (configuration not stated), the inhibition was 0.76%. Next, `Cc1cc(C)cc(NS(=O)(=O)c2ccc(Oc3ncc(C(F)(F)F)cc3Cl)cc2)c1`: -1.75%; `COC(=O)C1CN(CCc2ccccc2)CCS(=O)(=O)N1Cc1ccc(F)cc1` (configuration not stated): 0.52%; `C=CCNC(=O)C12CC3CC(C1)CC(C(=O)NCC=C)(C3)C2`: -0.37%. In the case of `COc1ccc(CCNC2=CC(=O)CC(C)(C)C2)cc1`, the inhibition is 1.19%. With `CN(C)S(=O)(=O)c1cccc(NC(=O)COC(=O)C2(c3ccccc3F)CCCC2)c1`, the inhibition was 11.9% (active). Regarding `O=C(NC1CCCCN(Cc2ccc(Cl)cc2)C1=O)c1ccc(Br)cc1` (configuration not stated), the inhibition is 3.44%. As to `CC(C)C(NC(=O)C1CCC(C(C)(C)C)CC1)C(=O)NCCCN1CCCCC1` (configuration not stated), the inhibition is 10.2% (active). Turning to `CN1C(=O)c2cc(NS(C)(=O)=O)ccc2OC[C@@H]2O[C@@H](CC(=O)NCc3ccc(-c4ccccc4)cc3)CC[C@H]21`, the inhibition was -2.2%. `COCCCNC(=O)C[C@H]1C[C@@]2(C(=O)OC)C(=C[C@H](C(C)(C)C)O[C@@H]2C)N(Cc2ccc(Cl)cc2Cl)C1=O`: the inhibition is 1.11%. For the molecule `O=CN1CCN(C(=O)c2ccc3c(c2)OCO3)CC1`, the inhibition is 0.54%. Regarding `O=C(CN1CCC(NC(=O)NCc2ccccc2)CC1)Nc1ccc2c(c1)OCCO2`, the inhibition is -0.43%. For the molecule `CN(C(=O)CSc1nnc(N)s1)c1c(N)n(Cc2ccccc2)c(=O)[nH]c1=O`, the inhibition is -0.92%. With `CCOc1ccc(Oc2c(Cl)cnn(-c3ccc(C)cc3)c2=O)cc1`, the inhibition is -4.67%. For the molecule `Cc1ccc(-n2c(SCC(=O)Nc3ccc(S(=O)(=O)Nc4nccs4)cc3)nnc2-c2cccnc2)cc1`, the inhibition was 6.23%. Next, `COC(=O)C1CN(Cc2ccc(F)cc2)CCS(=O)(=O)N1Cc1ccc(Cl)cc1` (configuration not stated): -0.52%; `CN1[C@H](Cc2ccccc2)COc2cccc(N3CCSCC3)c2S1(=O)=O`: -5.49%. Next, `COC(=O)NNC1=CC(=O)CC(C)(C)C1`: -1.76%; `COC(=O)c1ccccc1NC(=O)CSc1n[nH]c(-c2ccncc2)n1`: 1.06%; `COc1ccccc1C(=O)N1C(CC(=O)Nc2ccccc2C)C(=O)NC2CCCCC21` (configuration not stated): 9.7% (active).

Turning to `CC1(C(=O)NCc2ccccc2)CSCC(=O)N1CCCn1ccnc1` (configuration not stated), the inhibition is 0.21%. With `Cc1cc(C)c(NC(=O)CN2CCOCCOCCOCCOCC2)c(C)c1`, the inhibition is 14% (active). Consider `COc1ccc(C(=O)Nc2c(N)nc(SCC(=O)Nc3ccc(C(C)=O)cc3)[nH]c2=O)cc1`, for which the inhibition is -0.47%. On to `O=C(CNC(=O)c1ccc(Br)o1)NCC1CCCO1` (configuration not stated), for which the inhibition is -1.19%. With `O=C1[C@H]2[C@@H](c3ccc(Cl)cc3)N3C(=O)N(c4cccc(F)c4)C(=O)[C@@]3(Cc3ccccc3)[C@H]2C(=O)N1C1CCCCC1`, the inhibition is -2.34%. With `O=C1CC[C@@H](COc2ccc3[nH]cc(-c4ccccc4)c3c2-c2ccccc2)N1`, the inhibition was -12.8%. On to `C=CCN1C(C(=O)OC)CN(Cc2cn(Cc3ccccc3)nn2)CCS1(=O)=O` (configuration not stated), for which the inhibition was 2.03%. With `O=C(Cn1cc(/C=N/NC(=O)c2cccc(C(F)(F)F)c2)c2ccccc21)Nc1ccc(F)cc1`, the inhibition was -0.8%.

`COc1ccc(-c2cc(-c3nnc(SCc4ccc([N+](=O)[O-])cc4)n3N)[nH]n2)cc1`: the inhibition was -0.19%. In the case of `COCCCNC(=O)C1CC(=O)N(CCc2ccccc2)C1` (configuration not stated), the inhibition is 7.12%.

For `COC(=O)C12C=C3CC(c4ccccc4)=C3C(=O)N1Cc1[nH]c3ccccc3c1C2` (configuration not stated), the inhibition is -9.2%. In the case of `O=C(CSc1nnc(-c2cccc(Cl)c2)n1Cc1ccco1)Nc1ccc(OCc2ccccc2)cc1`, the inhibition was 2.27%.

`CC(=O)c1cccc(OCC(=O)OCC(=O)Nc2cc(S(=O)(=O)N3CCCCC3)ccc2C)c1`: the inhibition is 1.9%. `Cc1ccc(C)c(-n2c(SCC(=O)O)nc3sc4c(c3c2=O)CCCC4)c1`: the inhibition was 1.35%.

Take `CC(NCc1ccco1)C(=O)N1CCCCC1` (configuration not stated): the inhibition was -2.37%. As to `Cc1ccc(NS(=O)(=O)c2ccc(N/N=C/c3ccccc3OCC(=O)O)c([N+](=O)[O-])c2)c(C)c1`, the inhibition is 10.8% (active). For the molecule `COC(=O)C1=CN(c2ccc(F)c(F)c2)C=C(C(=O)OC)C1c1ccc([N+](=O)[O-])cc1`, the inhibition was 1.3%. As for `CN(C(=O)c1cccc(NC(=O)Cc2ccc(NC(=O)C3CCN(C(=O)C4CCCCC4)CC3)cc2)c1)C1CCC1`, the inhibition is 1.78%. As for `O=C(c1ccc2c(c1)OCO2)N1CCNc2ccccc2C1`, the inhibition was 9.9% (active). In the case of `COc1ccccc1CCNC(=O)CN1C(=O)NC2(CCCC2)C1=O`, the inhibition is 10.4% (active). Take `COC(=O)[C@]12C[C@H](CC(=O)N3CCOCC3)C(=O)N(Cc3ccc(Cl)cc3Cl)C1=C[C@H](COCc1ccccc1)O[C@@H]2C`: the inhibition was 1.02%. `C=CCN1C(=O)[C@H](CC(=O)NCCCN2CCCC2=O)[C@@]2(C(=O)OCC)CCCC=C12`: the inhibition was -1.95%.

Consider `Nc1[nH]c(/C=C2/CCCCC2n2[nH]c(=O)n(-c3ccccc3)c2=O)c(Cc2ccccc2)[n+]1Cc1ccccc1` (configuration not stated), for which the inhibition was -3.57%. As for `Cc1nc2ccc(NC(=O)c3cccc(S(=O)(=O)N4CCOCC4)c3)cc2s1`, the inhibition is 14% (active). As to `CN(C(=O)c1cccc(NC(=O)Cc2cccc([N+](=O)[O-])c2)c1)C1CCCCC1`, the inhibition was 8.53%. As to `O=[N+]([O-])c1cc(S(=O)(=O)N2CCCC2)ccc1NN=C1CCCC1`, the inhibition is 7.15%.

For the molecule `COc1cccc(CCNC(=O)COc2cccc3c2OC(C)(C)C3)c1`, the inhibition is 3.51%.

Take `CCC(C)(C)c1ccc(Oc2ccc(NC(=O)COC(=O)C3=COCCO3)cc2)cc1`: the inhibition was 10.1% (active).
